# Screening results from PubChem BioAssay.
# IDH1 R132H inh: blocks human mutant IDH1 R132H enzyme; O75874; IDH1-R132H enzyme, NADPH consumption, diaphorase/resazurin fluorescence; Potency, µM (doses to about 76.6 µM), without a hit: top-dose activity change, negative = inhibition, usual class: inhibitors; 390,000 compounds, 0.093% hits; also: % is scaled to controls: 0 for no effect and ±100 for the full control effect; nearly all actives have a fitted effect of over 65% in size
# Target sequence (O75874 whole entry R132H, stated change not applied): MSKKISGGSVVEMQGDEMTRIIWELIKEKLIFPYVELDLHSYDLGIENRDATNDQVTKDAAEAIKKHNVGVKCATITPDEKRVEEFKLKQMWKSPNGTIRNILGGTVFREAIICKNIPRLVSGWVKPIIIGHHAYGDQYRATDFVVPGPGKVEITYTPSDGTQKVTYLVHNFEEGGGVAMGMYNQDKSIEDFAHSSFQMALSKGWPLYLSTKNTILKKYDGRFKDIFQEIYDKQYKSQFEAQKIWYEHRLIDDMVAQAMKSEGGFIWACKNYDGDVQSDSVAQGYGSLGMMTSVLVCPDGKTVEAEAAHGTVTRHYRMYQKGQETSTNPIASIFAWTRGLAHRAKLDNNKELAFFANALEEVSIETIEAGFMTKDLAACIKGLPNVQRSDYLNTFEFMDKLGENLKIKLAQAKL
#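 IDH1-R132H (0.5 ug/mL dispensed) in pH 7.5 Tris buffer was preincubated 30 min with compound, then given a substrate mix of 0.016 mM NADPH and 2 mM alpha-KG for 80 min at room temperature; remaining NADPH was read by diaphorase/resazurin fluorescence.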
# TrxR1 substrate: substrates of rat thioredoxin reductase 1; Potency, µM (series often up to 114 µM), for the others: at the highest dose activity change, negative = substrate turnover; purified TrxR1 substrate turnover, NADPH consumption readout; AID 588456; 390,000 compounds, 0.01% hits; also: % is scaled to controls: 0 for no effect and ±100 for the full control effect; nearly all actives have a fitted effect of over 50% in size
#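 Rat TrxR1, dispensed at 90 nM, was prereduced with 400 uM NADPH (final) for 5 min at ~22 deg C, then incubated with compound 15 min before 400 uM selenite. A first-read NADPH fluorescence drop versus no-compound background flagged substrates.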
# Nrf2 block: blocks Nrf2 signaling | A549 ARE-Fluc reporter, luciferase luminescence, 18-24 h | Potency, µM (titrated, usually from 46 µM), for the others: at the top dose activity change, negative = inhibition, actives largely listed as inhibitors | 360,000 compounds, 2.1% hits | AID 504444; also: % is scaled to controls: 0 for no effect and ±100 for the full control effect; nearly all actives have a fitted effect of over 60% in size
#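 Reporter: ARE-Fluc in A549. Exposure: 18-24 h, 37 °C, 5% CO2, 5% FBS OPTI-MEM. Readouts: fluorescent cytotoxicity (CellTiter-Fluor), then luminescent Nrf2 signal after BugLite.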
# rTrxR1 inhibitor: blocks rat thioredoxin reductase 1. 390,000 compounds, 1% hits. recombinant rTrxR1, NADPH fluorescence consumption, selenite substrate. O89049. AID 588453. Potency, µM (highest dose often 114 µM), for the others: at the highest dose activity change, negative = inhibition, most hits filed as inhibitors; also: % is scaled to controls: 0 for no effect and ±100 for the full control effect; nearly all actives have a fitted effect of over 65% in size
#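 Rat TrxR1 (90 nM in the dispensed reagent) was pre-reduced with 400 uM NADPH for 5 min at room temperature, then incubated with compound for 15 min. After 400 uM selenite was added, NADPH fluorescence (Ex 340/Em 450 nm) was followed for 8 min.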
# Mito fusion act: mitochondrial division inhibition or fusion activation | S. cerevisiae fusion-defective mutant growth rescue, CellTiterGlo 48 h | Potency, µM (top dose mostly 46.1 µM), for inactives: at the highest dose growth rescue (activation), most hits filed as activators | 320,000 compounds, 0.23% hits | AID 485298; also: % of control where 0% means no effect; nearly all actives have a fitted effect of over 45% in size
#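 Luminescent cell viability in 1536-well qHTS format served as the measure of rescued growth in ts fusion-mutant S. cerevisiae cultured on non-fermentable YPEG for 48 hours at 37C.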
# A549 viability: counter-screen for Nrf2 inhibitors: cytotoxicity in A549 cells; A549 ARE-Fluc cells, CellTiter-Fluor viability, 18-24 h; Potency, µM (titrated, usually from 46 µM), inactives show top-dose activity change, negative = cytotoxicity, hits mostly inhibitors; 390,000 compounds, 0.16% hits; also: % is scaled to controls: 0 for no effect and ±100 for the full control effect
#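 A549 ARE_Fluc cells in 5% FBS OPTI-MEM were exposed to compounds in concentration-response for 18-24 h at 37 deg C. Viability was read by CellTiter-Fluor fluorescence (Ex 405/Em 525) after 30 min, before the luciferase read.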
# The depositor's hits bear a star; ? = inconclusive; . = no result shown; [ ] = another dose, or the depositor's remark. The list is not random: actives were taken first. Their share in the collection is about 3.1%. Calls follow the shape of the dose curve; as a rule, active = well fitted curve in the direction sought with a large enough effect; inconclusive = small, poorly fitted or top-dose-only effect, or another doubt; inactive = no such curve, though single readings can be large; an effect the other way counts as inactive or inconclusive. Potency is read from the fitted curve at half-maximal effect.
SMILES,IDH1 R132H inh,TrxR1 substrate,Nrf2 block,rTrxR1 inhibitor,Mito fusion act,A549 viability
COc1cccc(C(=O)OC(C)C(=O)Nc2ccc3c(c2)OCO3)c1 (stereo unspecified),-4%,-6%,?,10%,2%,-15%
Cc1ccc(-n2ncc(C(=O)NCc3ccc4c(c3)OCO4)c2C2CCN(C(=O)OC(C)(C)C)CC2)cc1C,0%,5%,18µM*,17%,.,-4%
Cc1ccn2c(-c3csc(NCc4ccco4)n3)c(C)nc2c1,5%,-4%,23µM*,-7%,-16%,-17%
CCCOc1ccc(C(=O)Nc2ccc3oc(-c4ccncc4)nc3c2)cc1,-16%,2%,0%,7%,.,-1%
CC(=O)Nc1ccc(NC(=O)CSc2ccc(-c3ccco3)nn2)cc1,10%,21%,?,?,-6%,-19%
O=C(Nc1ccc(S(=O)(=O)N2CCCCC2)cc1)c1ccc(Cl)nc1,3%,-3%,18µM*,18%,.,-12%
CC(=O)Nc1ccc(S(=O)(=O)N(C)CC(=O)N/N=C/c2ccc(C(=O)O)cc2)cc1,-4%,-1%,4%,20%,-2%,2%
COc1ccccc1NC(=O)Cn1nc2c3cc(F)ccc3n(Cc3cccc(C)c3)cc-2c1=O,0%,10%,21%,31%,.,-6%
O=[N+]([O-])c1cc(NS(=O)(=O)c2ccc(Cl)nc2)ccc1Cl,2%,0%,16µM*,?,-3%,?
COC(=O)c1ccccc1NC(=O)C1CC(c2ccc(F)cc2)=NO1 (stereo unspecified),3%,-5%,4.1µM*,-11%,17%,-7%
CCC(C)c1ccc(C(C)NC(=S)NCc2ccc(F)cc2)cc1 (stereo unspecified),-2%,-11%,15µM*,-2%,-10%,-21%
CCCNC(=O)Cn1nc(-c2ccc(C)cc2)c2cnc3ccc(CC)cc3c21,14%,11%[57.1 µM],18%,35%[57.1 µM],.,7%
CCCCCCCCCCCC[n+]1ccc(C)c2ccccc21,.,-10%,.,?,.,.
COc1ccc(C(=O)N(Cc2ccco2)Cc2cccs2)c(OC)c1,.,-4%,-5%,?,.,3%
Cn1c(N2CCOCC2)c(/C=N/OC(=O)c2ccc(F)cc2)c2ccccc21,1%,5%,0.65µM*,19%,-7%,-5%
Clc1ccc(-n2c(Cc3ccccc3)nnc2SCc2nc(-c3cccs3)no2)cc1,0%,-5%,?,10%,.,?
N#CC1(NC(=O)COC(=O)c2cc(O)c3ccccc3c2O)CCCCC1,18%,-2%,?,28µM*,0%,?
Cc1ccc(C)c(N2CCN(C(=O)NCc3noc4ccccc34)CC2)c1,13%,6%,?,26%,.,-1%
Cn1c2ccccc2c2nnc(SCC(N)=O)nc21,6%,-2%,-6%,16%,-4%,12%
O=C(CCC1N=C2c3ccccc3N=C(SCc3ccccc3F)N2C1=O)NCc1ccc(F)cc1 (stereo unspecified),-13%,4%[57.1 µM],.,6%[57.1 µM],.,2%
CCCCCCCCCCCCCCCC[n+]1cccc2ccccc21,-4%,12%,26µM*,33%,-17%,-17%
CC(C)OCCCNC(=O)c1ccc(-n2c(-c3ccccc3)cc3c2CCCC3)cc1,5%,8%[11.4 µM],?,33%,.,?
CCN(CC)CCNc1nc2c(c(=O)n(C)c(=O)n2C)n1C/C=C(/C)Cl,-1%,-7%,11%,-16%,2%,-8%
CC1=Nc2cc(C(=O)NC3CCCC3)ccc2Sc2ccc(C)cc21,-3%,-3%,7%,14%,.,-7%
O=C(Cn1nc(Cc2cccnc2)c2ccccc2c1=O)N1CCN(c2ccccn2)CC1,9%,13%,-12%,14%[57.1 µM],-2%,-4%
SMILES,IDH1 R132H inh,TrxR1 substrate,Nrf2 block,rTrxR1 inhibitor,Mito fusion act,A549 viability
COc1ccc(CN(C)C(=O)CNC(=O)c2ccc3ccccc3c2)c(OC)c1,10%,2%[0.457 µM],?,20%,10%,1%
C#CCN(Cc1ccc(OC)cc1)S(=O)(=O)C=C,.,0%,.,-15%,.,.
CCOc1ccc(-c2nnc(SCC(=O)NCc3ccc(C)cc3)nc2-c2ccc(OCC)cc2)cc1,7%,0%[57.1 µM],.,18%[57.1 µM],.,2%
COC(=O)C1=C(C)N(CCc2ccc(OC)c(OC)c2)C(=O)/C1=C\N(C)C,-1%,4%,2%,10µM*,0%,-4%
Cc1ccccc1CN1CCN(CC(=O)NCCCN2CCN(c3ccc(F)cc3)CC2)C1=O,2%,-10%,12µM*,-7%,2%,0%
CCS(=O)(=O)c1ncc(Cl)c(C(=O)Nc2ccccc2)n1,-6%,-4%,?,2.5µM*,.,?
O=C1c2ccccc2-c2c1cccc2C(=O)N1CCN(C(=O)c2ccco2)CC1,0%,9%,0%,32µM*,-1%,.
COc1ccc(S(=O)(=O)N2CCCCC2)cc1NC(=O)CSc1ncnc2ccccc12,0%,-6%,-18%,0%,23%,-10%
CCn1c(=O)cc(SCC(=O)Nc2ccc(OC)c(OC)c2)c2ccccc21,4%,-1%,16µM*,4%,0%,-26%
COc1ccc2c(c1)CCc1c(C(=O)N3CCCCCC3)noc1-2,1%,1%,?,11µM*,5%,-10%
COc1ccccc1N(C(=O)CCl)c1cn(C(C)=O)c2ccccc12,-5%,-9%,23µM*,4µM*,-5%,-1%
COc1ccc(N2CCN(C(=O)c3ccc(N(C)S(=O)(=O)c4ccc(C)cc4)cc3)CC2)cc1,-1%,-6%,18µM*,10%[57.1 µM],10%,-10%
COc1ccc(C(C)=O)cc1COC(=O)Cc1cc(OC)c(OC)c(OC)c1,-8%,4%,20%,40µM*,9%,0%
CN(C)c1ccc(N=Nc2ccc(S(=O)(=O)O)cc2)cc1,.,-24%,.,-28%,.,.
Cc1ccccc1-c1noc(-c2ccc(N3CCCC3)c([N+](=O)[O-])c2)n1,4%,25%,?,9%,.,5%
CC(=O)Nc1ccc2nc(-c3ccc(Br)o3)[nH]c2c1,7%,-2%,?,11µM*,-13%,3%
O=C1c2ccccc2S(=O)(=O)N1Cc1nc2ccccc2s1,1%,-1%,13µM*,9%,-1%,-4%
